Screening results from PubChem.
A selection: hits, their analogues and other compounds. The true share with any hit is near 6.9%.
HCV NS3h FP: blocks HCV NS3 helicase binding to DNA | NS3h Cy5-dT15 DNA binding, fluorescence polarization | inhibition, % at 100 µM | AID 687043 | 16,000 tested, 1.6% active;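 active means inhibition above the average over every tested compound plus 3 SD, cut at about 40% in these data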
Cy5 interf NS3h: enhances or quenches Cy5 fluorescence in NS3h assay; Cy5-dT15 DNA with NS3h, fluorescence interference; actives lie on both sides; signal over control mean, under 1 quenches; 16,000 tested, 6% active; AID 720488; fluorescence interference ratio at 100 µM;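 active means compound fluorescence over control fluorescence at most 0.8, a quencher, or at least a set upper limit, an enhancer; inactive means ratio between 0.8 and the set upper limit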
The depositor's hits bear a star.

SMILES	HCV NS3h FP	Cy5 interf NS3h
Cc1sc2ncn(/N=C\C=C3/N(C)c4ccccc4C3(C)C)c(=O)c2c1C	9.1	1.05
CN1CCN(c2ccc([N+](=O)[O-])c(NCc3ccc(Cl)cc3)c2)CC1	15.2	0.957
COc1cc(C(=O)Oc2ccc3c(C)cc(=O)oc3c2C(C)=O)cc(OC)c1OC	11.8	1.15
O=Cc1cn(-c2ccccc2)nc1-c1ccc(-c2ccc([N+](=O)[O-])cc2)o1	-2.8	1.01
C=CCN1C(=O)/C(=C\c2ccc(OC)cc2)SC1=Nc1ccccc1	1.7	0.792*
CCOC(=O)C1=C(C)NC(C)=C(C(=O)OC)C1c1cc(Cl)cc(Cl)c1OC (stereo not given)	-0.3	0.787*
COc1ccc(C2C(=C(O)c3ccc(Cl)cc3)C(=O)C(=O)N2C)cc1OC (stereo not given)	-6.0	1.07
O=C(NCCO)C1COc2ccccc2O1 (stereo not given)	0.7	0.942
COc1cc(/C=C2/C(=O)N(c3ccccc3)N=C2C)cc(I)c1O	16.8	0.694*
N#Cc1ccccc1N=Cc1ccc(Cl)cc1Cl	3.6	0.949
Cc1cc(C)cc(NC(=O)C(=O)NCc2ccncc2)c1	-5.5	1.03
COCCNC(=O)Nc1ccc2nccnc2c1	2.8	1.05
Nc1ccc(Nc2nc(-c3ccc(Br)cc3)cs2)cc1	4.7	0.776*
COc1ccccc1C(=O)Nc1cc(C)cc(C)c1	15.0	0.677*
Cc1ccc(S(=O)(=O)N2CCN(Cc3ccccc3)CC2)cc1[N+](=O)[O-]	2.3	0.978
Cc1ccc(/C=C2\C(=O)NC(=S)N(c3ccc(Br)cc3)C2=O)o1	7.0	1.14
COc1ccc(/C=C/C(=O)NC(=S)Nc2ccc(I)cc2)cc1OC	19.1	0.983
COc1ccc(S(=O)(=O)N(CC(=O)Nc2ccccc2C(F)(F)F)Cc2ccccc2)cc1OC	14.2	0.633*
C=CCN1C(=O)NC(=O)C(=Cc2ccc(C(C)C)cc2)C1=O	5.7	0.988
O=C(O)CCN1C(=O)/C(=C/c2ccc(Cl)c([N+](=O)[O-])c2)SC1=S	21.7	0.696*
O=C(c1ccc(S(=O)(=O)N2CCCC2)cc1)N1CCN(c2ccccc2)CC1	4.1	0.912
COc1ccc([N+](=O)[O-])cc1-c1ccc(/C=C(/C#N)C(=O)Nc2cccc(Br)c2)o1	-21.7	1.01
O=C(Nc1cc(Cl)cc(Cl)c1)c1ccc2ccccc2c1	19.4	1.26*
CC(=O)Nc1ccc(C(=O)N2CC(C)CC(C)C2)cc1 (stereo not given)	4.0	0.687*
O=C1NN(c2ccc(Cl)cc2)C(=O)/C1=C\c1ccc(O)c(O)c1	4.7	0.847
SMILES	HCV NS3h FP	Cy5 interf NS3h
O=C(/C=C/c1ccc(-c2cccc([N+](=O)[O-])c2)o1)c1cccs1	-4.9	1.07
Cc1ccc(C(=O)N/C(=C\c2ccc(Cl)cc2)C(=O)NCC(C)C)cc1	41.2*	0.955
Cc1ccc(N=C(NO)c2ccc(Cl)cc2Cl)cc1	15.0	0.681*
CCC1=NN2C(=N)/C(=C/c3ccc(-c4ccc([N+](=O)[O-])cc4C)o3)C(=O)N=C2S1	4.2	0.988
COc1ccc(C/C(N)=N\OC(=O)c2cccs2)cc1	10.1	1.03
O=C(NCC1CCCO1)c1cc2n(n1)C(C(F)(F)F)CC(c1cccs1)N2 (stereo not given)	4.4	1.05
CCOc1cc(/C=C2\C(=O)N(c3cccc(C(=O)O)c3)N=C2C)ccc1O	8.2	1.01
O=C1CC(c2ccccc2)CC2=C1C(c1cccc([N+](=O)[O-])c1)Nc1ccc(C(=O)c3ccccc3)cc1N2 (stereo not given)	14.2	0.687*
O=C(C=C(O)c1ccccc1)C(=O)Nc1ccc(C(=O)O)cc1	5.3	1.05
CCOc1cc(C=O)cc(I)c1OCc1ccccc1Cl	8.7	0.642*
CCOC(=O)C1=C(C)N=c2s/c(=C\c3cn(C)c4ccccc34)c(=O)n2C1c1cccs1 (stereo not given)	21.2	1.03
Cc1ccc(C(=NS(=O)(=O)c2cccc([N+](=O)[O-])c2)Nc2ccccc2)cc1	4.1	0.994
COc1ccccc1N1C(=O)NC(=O)C(=Cc2cc(OC)c(O)c([N+](=O)[O-])c2)C1=O	34.2	0.867
Cc1cc(C)n(S(=O)(=O)c2ccc3c(c2)C(=O)c2cc(S(=O)(=O)n4nc(C)cc4C)ccc2-3)n1	-57.2	0.64*
O=C(COc1cccc([N+](=O)[O-])c1)Nc1cccc(-c2nc3ccccc3[nH]2)c1	-10.7	0.956
N/C(Cc1ccc(Cl)cc1)=N/OC(=O)c1ccc([N+](=O)[O-])cc1	-7.9	0.789*
CCOC(=O)c1c(NC(=O)Cn2cnc([N+](=O)[O-])n2)sc2c1CCC2	8.7	0.572*
CC(=O)c1c(C(C)=O)c(C)n(-c2cc(C)cc(C)c2)c1C	16.4	1.02
O=C(Cn1cnc([N+](=O)[O-])n1)Nc1ccc(F)cc1F	5.9	0.763*
CC1CCN(c2cccc3c2C(=O)c2ccccc2C3=O)CC1	7.6	1
O=C(Nc1cccc(Cl)c1)Nc1nnc(-c2ccc(Cl)cc2Cl)s1	16.8	0.747*
COc1ccc(-c2nn(-c3ccccc3)cc2/C=C/C(=O)c2ccccc2)cc1	15.2	0.951
CCOC(=O)c1c(-c2ccc(-c3ccccc3)cc2)csc1NC(=O)c1ccco1	3.9	1.14
C=CCNC(=O)CN(c1cc(Cl)cc(Cl)c1)S(C)(=O)=O	5.3	1.22*
COc1ccccc1NCn1nnc2ccccc21	-9.6	0.87
SMILES	HCV NS3h FP	Cy5 interf NS3h
CS(=O)(=O)N(CC(=O)O)c1ccc(Br)cc1	6.0	0.951
Cc1cccc(NC(=O)C(=O)NCc2ccccc2Cl)c1C	18.9	0.776*
COC(=O)c1cc(-c2ccc(/C=C(\C#N)c3nc4ccccc4[nH]3)o2)ccc1Cl	3.5	1.03
CC(C)CN1C(=O)/C(=C/c2cccc(Br)c2)SC1=S	10.6	0.957
CC1CN(C)C(c2ccccc2)CC1=O (stereo not given)	-7.2	1.06
CCOC(=O)C(CCOCCOc1ccc(Cl)cc1C)C(=O)OCC	7.2	0.961
Cc1ccccc1C(=O)Nc1cccc(Cl)c1	5.0	0.96
O=C(CSCC(=O)Nc1ccc([N+](=O)[O-])cc1)Nc1ccccc1	5.9	0.623*
CC(=O)Oc1ccc(/C=N\NS(=O)(=O)c2ccccc2)cc1	4.2	1.06
O=C1NC(=S)N(c2ccc(F)cc2)C(=O)C1=Cc1ccc([N+](=O)[O-])s1	43.3*	0.881
O=C(Nc1ccccc1C(=O)Nc1ccccc1Cl)c1ccccc1Cl	13.4	0.936
COc1ccccc1N1C(=O)C(=Cc2cccn2C)C(=O)NC1=S	43.6*	0.675*
O=C(Nc1cccc(Cl)c1)Nc1nnc(Cc2ccc(Cl)cc2Cl)s1	-1.6	1.08
COc1ccc(C(=O)N/C(=C\c2ccc(-c3cccc([N+](=O)[O-])c3)o2)C(=O)NCCCN2CCOCC2)cc1	11.1	0.772*
CCOc1ccc(NS(=O)(=O)c2cc(-c3nnnn3C)ccc2OC)cc1	6.1	0.988
COc1ccc(NC(=O)c2ccc(N3C(=O)CCC3=O)cc2)cc1	10.3	1.05
COc1ccc2c(c1[N+](=O)[O-])CCC/C2=N\OC(=O)c1ccccc1SC	3.1	0.629*
Cc1ccc(S(=O)(=O)N2CCC(=O)C(C)C2)cc1 (stereo not given)	16.8	0.74*
O=C1NC(=S)NC(=O)C1=Cc1ccc(O)c(Cl)c1	44.7*	1.03
O=C(Nc1cc(Cl)cc(Cl)c1)C(c1ccccc1)c1ccccc1	-6.9	1.07
Cc1ccc(C(O)=C2C(=O)C(=O)N(CCCn3ccnc3)C2c2ccccc2F)cc1 (stereo not given)	-17.6	1.06
